# Measured values from PubChem BioAssay (Tox21).
# Several values for one entry are separate records, joined by “and”; a condition that tells them apart may be missing. Equal entries are not always repeated. Records with an inconclusive call do not appear. Some structures have more than one record in an assay (separate samples or runs), and their calls can disagree. Activity calls are given as the source filed them. Calls follow the shape of the dose curve; as a rule, active = well fitted cell-killing curve with a large enough effect in the repeat runs; inconclusive = weak or mixed curves, or effect the other way; inactive = no such curve, though single readings can be large or run the other way.
# Experiment: qHTS assay to identify small molecule antagonists of the glucocorticoid receptor (GR) signaling pathway - cell viability counter screen (AID 720693); also: nearly all actives have a fitted effect of over 55% in size
# Settings: GR-bla HeLa viability, CellTiter-Glo luminescence, 18 h, with 5 nM dexamethasone present; series mostly up to 58.5 µM
row,SMILES,Potency
1,CCC1(CO)COCOC1,inactive
2,COC(=O)CS,inactive
3,Brc1cc2ccccc2c2ccccc12,inactive
4,Cc1cc2c(OCC(CNC(C)(C)C)OC(=O)c3ccccc3)cccc2[nH]1 (centres undefined),inactive
5,CC1=Nc2ccc3ccccc3c2C1(C)C,inactive
6,O=C=Nc1ccc(Cl)c(Cl)c1,inactive
7,OC[C@H]1O[C@@H](n2cnc3c(=S)nc[nH]c32)[C@H](O)[C@@H]1O,inactive
8,CN1CCCN=C1COC(=O)C(O)(c1ccccc1)C1CCCCC1 (centres undefined),inactive
9,O=C=Nc1cccc(C(F)(F)F)c1,inactive

# Experiment: qHTS assay for identifying genotoxic compounds that show differential cytotoxicity against isogenic chicken DT40 cell lines with known DNA damage response pathways - wild type cell line (AID 743012); also: nearly all actives have a fitted effect of over 60% in size; also: potency is read from the fitted curve at half-maximal effect
# Settings: DT40 wild type chicken cells viability, CellTiter-Glo, 40 h; series mostly up to 68.4 µM
# Procedure, shortened: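 CellTiter-Glo luminescence readout of viability in wild type DT40 cells after 40 h compound exposure at 37 C/5% CO2; 300 cells/well; reagent incubated 30 min at room temperature before reading.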
row,SMILES,Potency
1,CCCCC(CC)CN (centres undefined),55.5 µM (active)
2,CCCCCC[C@@H](O)C/C=C\CCCCCCCC(=O)O,inactive and 29.8 µM (active)
3,CC(=O)N/N=C/c1ccc([N+](=O)[O-])o1,11.9 µM (active)
4,CCOC(=O)c1ccccc1C(=C1C=C(Br)C(=O)C(Br)=C1)c1cc(Br)c(O)c(Br)c1,inactive
5,CCCCN1CCCC1C(=O)Nc1c(C)cc(C)cc1C (centres undefined),16.8 µM (active)
6,CCOC(=O)/C=C/C(=O)OCC,inactive
7,COC(=O)C1=C(C)NC(C)=C(C(=O)O[C@@H]2CCCN(Cc3ccccc3)C2)[C@@H]1c1cccc([N+](=O)[O-])c1,13.3 µM (active)
8,CC(=O)NC1(c2cccc(F)c2)CCN(CC[C@@]2(c3ccc(Cl)c(Cl)c3)CN(c3ccccc3)C(=O)CO2)CC1,43.4 µM (active)
9,CCC(=O)C1CC(C(C)C)CC=C1C (centres undefined),inactive
10,Cc1cc(O)ccc1O,inactive
11,CCCCCCCCCCCCCCN(CCO)CCO,2.43 µM (active)
12,O=[N+]([O-])c1cc(C2CCCCC2)c(O)c([N+](=O)[O-])c1,17.2 µM (active)
13,COc1ccccc1NC(=O)c1cc2ccccc2cc1O,43.3 µM (active)
14,C[C@]12CC[C@@H]3c4ccc(O)cc4CC[C@H]3[C@@H]1CC[C@@H]2OC(=O)CCC1CCCC1,11.9 µM (active)
15,C/C=C(/C(=C/C)c1ccc(O)cc1)c1ccc(O)cc1,inactive

# Experiment: qHTS assay for identifying genotoxic compounds that show differential cytotoxicity against isogenic chicken DT40 cell lines with known DNA damage response pathways - Rev3 mutant cell line (AID 743014); also: nearly all actives have a fitted effect of over 55% in size; also: potency is read from the fitted curve at half-maximal effect
# Settings: chicken DT40 Rev3-/- viability, CellTiter-Glo, 40 h; series mostly up to 68.4 µM
row,SMILES,Potency
1,C=CC(=O)OCC1CC2CC1C1CCC(COC(=O)C=C)C21 (centres undefined),24.3 µM (active)
2,O=C(Cn1ccnc1[N+](=O)[O-])NCCO,inactive
3,O=c1cc(-c2ccccc2)oc2cc(O)cc(O)c12,48.6 µM (active)
4,O=C1c2ccccc2C(=O)C1(O)O,24.5 µM (active)
5,O=C(CCc1ccc(O)cc1)c1c(O)cc(O)cc1O,62.5 µM (active)
6,C1C[C@@H]2[C@H]3CC[C@H](C3)[C@@H]2C1,inactive
7,CCCCC(CC)CN (centres undefined),62.3 µM (active)
8,CCCCCCCCOc1ccc(C(=O)O)cc1,inactive
9,CCCCCC[C@@H](O)C/C=C\CCCCCCCC(=O)O,inactive
10,CC1(CN2CCC(n3c(=O)[nH]c4ccccc43)CC2)OCc2ccccc2-n2cccc21 (centres undefined),29.8 µM (active)
11,CC(=O)N/N=C/c1ccc([N+](=O)[O-])o1,10.6 µM (active)
12,CCOC(=O)c1ccccc1C(=C1C=C(Br)C(=O)C(Br)=C1)c1cc(Br)c(O)c(Br)c1,inactive
13,CCCCN1CCCC1C(=O)Nc1c(C)cc(C)cc1C (centres undefined),23.7 µM (active)
14,CCOC(=O)/C=C/C(=O)OCC,inactive
15,COC(=O)C1=C(C)NC(C)=C(C(=O)O[C@@H]2CCCN(Cc3ccccc3)C2)[C@@H]1c1cccc([N+](=O)[O-])c1,21.1 µM (active)
16,CC(=O)NC1(c2cccc(F)c2)CCN(CC[C@@]2(c3ccc(Cl)c(Cl)c3)CN(c3ccccc3)C(=O)CO2)CC1,54.6 µM (active)
17,CCC(=O)C1CC(C(C)C)CC=C1C (centres undefined),inactive
18,Cc1cc(O)ccc1O,inactive
19,CCCCCCCCCCCCCCN(CCO)CCO,1.09 µM (active)
20,O=[N+]([O-])c1cc(C2CCCCC2)c(O)c([N+](=O)[O-])c1,21.6 µM (active)
21,COc1ccccc1NC(=O)c1cc2ccccc2cc1O,48.6 µM (active)
22,c1cc(N(CC2CO2)CC2CO2)ccc1Cc1ccc(N(CC2CO2)CC2CO2)cc1 (centres undefined),0.0611 µM (active)
23,C/C=C/C=C/C=O,54.1 µM (active)
24,C[C@]12CC[C@@H]3c4ccc(O)cc4CC[C@H]3[C@@H]1CC[C@@H]2OC(=O)CCC1CCCC1,24.3 µM (active)
25,C[C@@H]1CC(=O)NN=C1c1ccc(NN=C(C#N)C#N)cc1,18.8 µM (active)
